Most compounds without a hit are left out; they make up all but 4.2% or so of the library.
SMARCA2 activ – SMARCA2 (BRM) function activators, primary screen, cell-based, luminescence, high throughput; MG213 cells, MMTV-luciferase reporter, dexamethasone, overnight; activation, % at 9.1 µM; hit rate 1% among 370,000; AID 652017, 2013; in the data active = activation above about 7.8%
DAX1 inh – DAX1 (NR0B1) inhibitors on StAR promoter, primary screen, cell-based, luminescence, SF-1 (NR5A1), full-length DAX-1; hit rate 1.1% among 370,000; inhibition, % at 6.8 µM; HEK293T StAR-luciferase reporter, SF-1/DAX-1 repression relief;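 active = inhibition above the mean over all tested compounds plus 3 SD, cut at about 3.6% in these data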;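 also: higher inhibition means more luminescence from relief of DAX-1 repression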
ssDAF-12 act – S. stercoralis DAF-12 nuclear receptor activators, primary screen, cell-based, luminescence, HEK293, GRIP1 co-expression, lit1-tk-luc; AID 652126, 2013; hit rate 1% among 370,000; activation, % at 6.8 µM; HEK293 ssDAF-12/GRIP1 lit1-tk-luc reporter; % of 3 µM dafachronic acid response; Nuclear hormone receptor DAF-12 (Strongyloides stercoralis);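 active = activation above the mean over all tested compounds plus 3 SD, cut at about 0.9% in these data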
hgDAF12 agonist – H. glycines DAF-12 receptor agonists, primary screen, cell-based, luminescence, HEK293, GAL4 fusion, UAS-luciferase; Nuclear hormone receptor DAF-12 (Heterodera glycines), GAL4 fusion; HEK293 GAL4-hgDAF12 UAS-luciferase reporter, agonist luminescence; normalized to butyrate control; activation, % at 6.8 µM; hit rate 1.8% among 370,000; AID 687014, 2013;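 active = activation above a cutoff set at the mean of all screened compounds plus 3 SD, cut at about 10% in these data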
hcDAF12 agonist – H. contortus DAF-12 nuclear receptor activators, primary screen, cell-based, luminescence, HEK293, lit1-tk-luc reporter; activation, % at 6.8 µM; HEK293 hcDAF-12 lit1-tk-luc reporter; 0% DMSO, 100% Δ7-dafachronic acid; hit rate 1.4% among 370,000;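 active = activation above the mean of all tested compounds plus 3 SD, cut at about 5.5% in these data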
LXRb hcDAF ctr – LXR agonists, Gal4 luciferase reporter, confirmation, counter-screen for hcDAF-12 agonist project, cell-based, luminescence, HEK293, H. contortus campaign; AID 743027, 2013; 3,400 tested, under 10 active; HEK293 Gal4-LXR tk-luc reporter, 24 h; normalized: DMSO 0%, positive control 100%; activation, % at 6.8 µM; shares compounds with hcDAF12 agonist;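 active = mean percent activation of the reporter above a cutoff set as the average over tested compounds plus their standard deviation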
Target sequence (P55055 whole entry, looked up, the tested form may be a part): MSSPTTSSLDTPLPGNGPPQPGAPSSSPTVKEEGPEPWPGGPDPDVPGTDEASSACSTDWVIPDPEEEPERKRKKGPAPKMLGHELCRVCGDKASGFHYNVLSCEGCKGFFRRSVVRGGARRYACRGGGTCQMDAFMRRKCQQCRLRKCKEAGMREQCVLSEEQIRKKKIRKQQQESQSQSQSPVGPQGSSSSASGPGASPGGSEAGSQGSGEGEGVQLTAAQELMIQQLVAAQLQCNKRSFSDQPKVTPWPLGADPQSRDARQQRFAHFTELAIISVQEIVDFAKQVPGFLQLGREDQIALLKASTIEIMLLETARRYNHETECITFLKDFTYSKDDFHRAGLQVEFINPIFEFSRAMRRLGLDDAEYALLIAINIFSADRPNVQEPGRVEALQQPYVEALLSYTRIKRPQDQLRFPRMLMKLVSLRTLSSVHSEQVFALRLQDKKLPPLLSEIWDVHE
hcDAF12 ag – H. contortus DAF-12 receptor agonists, confirmation, cell-based, luminescence, HEK293, lit1-tk-luc, triplicate. shares compounds with hcDAF12 agonist. HEK293 hcDAF-12 lit1-tk-luc reporter; % of Δ7-dafachronic acid response. activation, % at 6.8 µM. hit rate 61% among 3,400;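 active = mean activation across triplicate tests above the threshold derived from the earlier primary screen, cut at about 5.5% in these data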
Large screens that a line does not name were inactive (follow-up assays come after a bar, where shown).

Cc1c(C(=O)Nc2cccnc2Cl)oc2ccccc12	hcDAF12 agonist 6.7 | LXRb hcDAF ctr inactive | hcDAF12 ag 6.8
CN(C)C(=S)N=Nc1[nH]c2ccccc2c1O	ssDAF-12 act 1.4, hgDAF12 agonist 12.7, hcDAF12 agonist 7.3 | LXRb hcDAF ctr inactive | hcDAF12 ag inactive
COc1ccc(N2CCN(CCNS(=O)(=O)c3ccccc3[N+](=O)[O-])CC2)cc1	none
CN(C)CCCN(C(=O)c1sc2ccccc2c1Cl)c1nc2ccc(F)cc2s1	hcDAF12 agonist 7.6 | LXRb hcDAF ctr inactive | hcDAF12 ag 8.0
O=S1(=O)c2c(cccc2N2CCC[C@@H]2CO)O[C@H]2CCN1C2	none
NS(=O)(=O)OCC1CCCCC1	none
CSc1ccc(CNC(=O)Cc2ccc(NC(=O)C3=C(C)OCCS3)cc2)cc1	hcDAF12 agonist 7.1 | LXRb hcDAF ctr inactive | hcDAF12 ag 6.5
NS(=O)(=O)c1ccc(NC(=S)NCc2ccco2)cc1	hcDAF12 agonist 7.2 | LXRb hcDAF ctr inactive | hcDAF12 ag inactive
CCc1ccc(/C(C)=N/NC(=O)c2ccc(-n3cnnn3)cc2)cc1	none
COc1ccc(-n2c(SCC(=O)Nc3ccc(NC(C)=O)cc3)nc3c([nH]c4ccccc43)c2=O)cc1OC	ssDAF-12 act 1.0, hcDAF12 agonist 9.6 | LXRb hcDAF ctr inactive | hcDAF12 ag 6.7
O=C(NC(=S)Nc1ccccc1N1CCCCC1)c1cccs1	none
C=CCN1C(=O)[C@H](CC(=O)NCc2cccc3ccccc23)[C@@]2(C(=O)OCC)CCCC=C12	none
COC(=O)c1cc(C)oc1C	none
CC(=O)Nc1ccc(N/C=C/C(=O)c2ccco2)cc1	none
O=c1c(=Nc2ccccc2O)c(=O)c2ccccc12	hcDAF12 agonist 8.3 | LXRb hcDAF ctr inactive | hcDAF12 ag inactive
Fc1ccc(-c2cc(-c3nnc4sc(Cc5cccs5)nn34)[nH]n2)cc1	none
S=C(Nc1ccc(Br)cc1)N1CCCC1	hcDAF12 agonist 7.4 | LXRb hcDAF ctr inactive | hcDAF12 ag inactive
CCOC(=O)c1cc(NC(=O)c2ccc(Cl)cc2)c(=O)n2c1oc1ccc(Cl)cc12	hcDAF12 agonist 9.3 | LXRb hcDAF ctr inactive | hcDAF12 ag inactive
CCOc1ccc(NC(=O)C(=S)NC2CCCCC2)cc1	none
O=C(Nc1cccc(F)c1)OC1CC2CC1[C@H]1CCCCN1[C@H]2Cc1ccccc1 (stereo partly specified)	none
Cn1cccc1C(=O)N1CCN(S(=O)(=O)c2ccc([N+](=O)[O-])cc2)CC1	none
COc1ccc(CC(=O)N2N=C(C)CC2(O)C(F)(F)F)cc1OC (stereo unspecified)	none
CCCCCCCCN1C(=O)[C@H](CC(=O)NCCCOC)C[C@@]2(C(=O)OCC)CCCC=C12	none
Cc1occc1C(=O)N/N=C/C(Br)=C\c1ccccc1	hgDAF12 agonist 10.9, hcDAF12 agonist 8.8 | LXRb hcDAF ctr inactive | hcDAF12 ag inactive
COC(=O)C1CN(Cc2ccc(F)cc2)CCS(=O)(=O)N1Cc1ccc(C(F)(F)F)cc1 (stereo unspecified)	none
S=C(Nc1cccc(Cl)c1)OC1CCC12CCC(c1ccccc1)CC2 (stereo unspecified)	none
O=C(NNS(=O)(=O)c1ccccc1[N+](=O)[O-])c1cccc(Br)c1	none
O=C(Nc1nnc([C@H]2C[C@H](O)[C@@H](CO)O2)s1)c1cccc(C(F)(F)F)c1	none
O=C(Nc1cccc(-c2cn3cccnc3n2)c1)c1cccs1	none
O=C(CN1C(=O)C2C3C=CC(C4CC34)C2C1=O)Nc1cnc2ccccc2c1 (stereo unspecified)	hcDAF12 agonist 7.5 | LXRb hcDAF ctr inactive | hcDAF12 ag inactive
CCOc1ccc(C=Nc2cccc3ncccc23)cc1	hcDAF12 agonist 9.2 | LXRb hcDAF ctr inactive | hcDAF12 ag inactive
O=C(O)CSc1ccc2ccccc2n1	none
COC(=O)C[C@H]1C=C[C@H](NC(=O)C2CCOCC2)[C@@H](CO)O1	none
O=C(CC(=O)c1c(F)cccc1Cl)c1ccccc1O	hcDAF12 agonist 9.1 | LXRb hcDAF ctr inactive | hcDAF12 ag 6.9
CC(C)[C@H](NC(=O)[C@H](Cc1ccccc1)NC(=O)OC(C)(C)C)C(=O)N1CCC2CCN(S(=O)(=O)c3ccccc3)CC21 (stereo partly specified)	none
C#CCOCCOCCOCCNc1nc(N2CCN(C(=O)[C@H](CCCCN)n3cc([C@@H](N)CC(C)C)nn3)CC2)nc(N2CCN(C(=O)[C@H](Cc3cc4ccccc4[nH]3)n3cc([C@@H](N)CC(C)C)nn3)CC2)n1	hcDAF12 agonist 8.1 (no result: SMARCA2 activ, DAX1 inh) | LXRb hcDAF ctr inactive | hcDAF12 ag inactive
Cc1ccc(C(=O)NC(=S)c2c(C)cc3ccccn23)cc1	ssDAF-12 act 4.1, hgDAF12 agonist 12, hcDAF12 agonist 7.5 | LXRb hcDAF ctr inactive | hcDAF12 ag 8.5
COc1ccc(NC(=O)Nc2cccc3c2O[C@H](CN(C)C(=O)Nc2c(C)noc2C)[C@@H](C)CN([C@H](C)CO)C3=O)cc1	hcDAF12 agonist 7.0 | LXRb hcDAF ctr inactive | hcDAF12 ag inactive
Cc1csc(NC(=O)c2cccnc2Cl)n1	ssDAF-12 act 1.1, hcDAF12 agonist 8.7 | LXRb hcDAF ctr inactive | hcDAF12 ag 11
Cc1cc(C)c2c(N)c(C(=O)Nc3nccs3)sc2n1	ssDAF-12 act 2.3, hgDAF12 agonist 16, hcDAF12 agonist 18 | LXRb hcDAF ctr inactive | hcDAF12 ag 24
Cc1nc(NC(=S)Nc2ccccc2)sc1C	hcDAF12 agonist 10 | LXRb hcDAF ctr inactive | hcDAF12 ag inactive
COc1ccccc1C(=O)NNC(=O)C1CC=CCC1 (stereo unspecified)	ssDAF-12 act 4.0, hcDAF12 agonist 7.2 | LXRb hcDAF ctr inactive | hcDAF12 ag 7.2
O=C(N[C@@H](Cc1cccnc1)C(=O)N1CCC[C@H]1C(=O)NCCc1ccccc1Cl)C1CCCC1	none
Cn1c(=O)c(-c2cc(Br)ccc2N)nc2ccccc21	ssDAF-12 act 1.2, hcDAF12 agonist 10.9 | LXRb hcDAF ctr inactive | hcDAF12 ag 12.5

Source: PubChem (The Scripps Research Institute Molecular Screening Center)
